Reference: PubChem BioAssay (NCI)
About 79,000 compounds went through this panel and 15% of them were active in at least one assay; those are over-represented in the sample as a whole. Cut-off read from the data, not from the text of the source: active = growth inhibition above about 70%; inactive = the rest.

Assays:
[1] = NCI Yeast Anticancer Drug Screen. Data for the rad50 strain (AID 155);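 note: 0% = growth of vehicle-only cultures of the same strain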; conditions: S. cerevisiae rad50 strain growth inhibition; at 50.0 µM; stronger effect = higher value
Method in brief: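 Vehicle-treated cultures provide the reference for the growth inhibition reported for compound-exposed, repair-deficient yeast.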

[2] = NCI Yeast Anticancer Drug Screen. Data for the mec2-1 strain (AID 157); conditions: S. cerevisiae mec2-1 strain, at 50.0 µM, stronger effect = higher value
Method in brief: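 mec2-1 yeast strain, carrying an alteration in DNA damage repair or cell cycle control, was exposed to compounds; growth inhibition was measured relative to vehicle-treated controls.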

[3] = NCI Yeast Anticancer Drug Screen. Data for the sgs1 mgt1 strain (AID 161);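 note: 0% = growth of cultures given vehicle only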; conditions: S. cerevisiae sgs1 mgt1 strain, at 50.0 µM, stronger effect = higher value
Method in brief: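 Growth of a repair-deficient yeast mutant was monitored after compound treatment and expressed as inhibition relative to vehicle-treated cultures.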

[4] = NCI Yeast Anticancer Drug Screen. Data for the cln2 rad14 strain (AID 165);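 note: 0% = growth equal to vehicle treated cultures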; conditions: S. cerevisiae cln2 rad14 strain, at 50.0 µM, stronger effect = higher value
Method in brief: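 Yeast carrying cln2 and rad14 alterations (cell cycle control and DNA damage repair) were exposed to compounds. Growth inhibition was measured against vehicle-treated controls.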

[5] = NCI Yeast Anticancer Drug Screen. Data for the bub3 strain (AID 167); conditions: S. cerevisiae bub3 mutant strain, at 50.0 µM, stronger effect = higher value
Method in brief: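 Mutant yeast screening strain plus compound; vehicle-treated cultures serve as the 0% inhibition reference.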

[6] = NCI Yeast Anticancer Drug Screen. Data for the mlh1 rad18 strain (AID 175); conditions: S. cerevisiae mlh1 rad18 strain growth inhibition; at 50.0 µM; stronger effect = higher value
Method in brief: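 Growth inhibition of the yeast strain was measured after compound exposure and expressed relative to vehicle-treated controls. The strain carries defined defects in DNA damage repair.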

Measured: growth inhibition

O=S(=O)(c1ccccc1)c1ccccc1Br
inactive: [1] 8% | [2] 14.8% | [3] -3.3% | [4] -18.4% | [5] -10.2% | [6] 35%

C/C(O)=C(\N=Nc1ccccc1)C(N)=O
inactive: [1] -9.45% | [2] 7.95% | [3] 5.9% | [4] -28.9% | [5] -0.8% | [6] -3.45%

Cc1c(C)c(O)c(C)c(C)c1O
inactive: [1] -8.8% | [2] -17.1% | [3] -4.85% | [4] -13.2% | [5] 6.85% | [6] 11.4%

O=C(Nc1ccccc1)OC1C=CC2CCC1C2 (centres undefined)
inactive: [1] 7.75% | [2] 3.35% | [3] 38.6% | [4] 12.8% | [5] 17.8% | [6] 58.3%

CCOC(=O)c1nnc(C)[nH]c1=O
inactive: [1] 13.4% | [2] -5.5% | [3] -14.5% | [4] -43.9% | [5] -2.8% | [6] 15%

CC(C)(N)CNCCO
inactive: [1] -3.25% | [2] 2.05% | [3] -8.9% | [4] -18.1% | [5] -1.7% | [6] 0.4%

CCCCCCCCN(CCCCCCCC)CC(O)c1cc(-c2ccccc2)nc2c(-c3ccccc3)cccc12 (centres undefined)
inactive: [1] 46.8% | [2] 32.5% | [3] 49.2% | [4] 51.1% | [5] 26.1% | [6] 48.5%

COC(=O)C1C2C=CC(O2)C1C(=O)OC (centres undefined)
inactive: [1] -2.15% | [2] -1.75% | [3] -9.75% | [4] -51.6% | [5] 14.1% | [6] -7.45%

CCSc1nc(C)cc(=O)[nH]1
inactive: [1] 28% | [2] -1.35% | [3] 9.6% | [4] 6.15% | [5] 13.2% | [6] 27.9%

CCSc1n[nH]c(=O)nc1SC
inactive: [1] 4.3% | [2] -3.25% | [3] -3.9% | [4] -67% | [5] -19.5% | [6] -0.35%

Cc1c(N)cc2c(c1[N+](=O)[O-])C(C)(C)CC2(C)C
inactive: [1] 3.15% | [2] -14.1% | [3] 1.6% | [4] -5.2% | [5] 11.9% | [6] -0.85%

CC(=O)c1ccc(C)cc1C
inactive: [1] 27.9% | [2] 4.35% | [3] 15.3% | [4] 2.65% | [5] 15.4% | [6] 2.95%

COc1cc(C2c3c(cc(OC)c(O)c3OC)C=C(C(=O)O)C2CO)cc(OC)c1O (centres undefined)
inactive: [1] 9.05% | [2] 5.35% | [3] -2.95% | [4] 24.3% | [5] -2.1% | [6] 14.3%

CC(=O)O/C1=C\CCCCCCCCCC1
inactive: [1] 6.95% | [2] -27.5% | [3] 28.3% | [4] 18.9% | [5] 13.5% | [6] -1.45%

CCc1nnc2n1N=C(c1ccc(-c3ccccc3)cc1)CS2
inactive: [1] 20.4% | [2] 28.3% | [3] 3.3% | [4] 5.05% | [5] 3.05% | [6] 26.1%

CC1(C)CC(C)(C)CC(O)(C2(O)CC(C)(C)CC(C)(C)C2)C1
inactive: [1] -0.95% | [2] 0.35% | [3] -2.7% | [4] -3% | [5] -5.4% | [6] 9.2%

O=C1C2C3C=CC(C3)C2C(=O)N1c1ncc([N+](=O)[O-])s1 (centres undefined)
inactive: [1] 17.8% | [2] -6.85% | [3] 26.9% | [4] -57.9% | [5] -14.2% | [6] 12.3%

CNC(C#N)c1ccc(OC)cc1 (centres undefined)
inactive: [1] 3.55% | [2] 17.9% | [3] -26.9% | [4] -17.4% | [5] -9.75% | [6] -28.4%

O=[N+]([O-])c1nccn1COCCI
inactive: [1] 7.25% | [2] 15.4% | [3] -0.2% | [4] 3.3% | [5] 7.75% | [6] 52.3%

O=C(O)c1cccc(N=Nc2ccccc2)c1O
inactive: [1] 22.1% | [2] -12.4% | [3] 4.65% | [4] -7.1% | [5] 6.05% | [6] 10.7%

COc1cccc(/C=C/c2cc3c(cc2Br)OCO3)c1
inactive: [1] 3.3% | [2] -3.35% | [3] 2.55% | [4] 3.65% | [5] 1.9% | [6] -6.3%

c1ccc2nn(C3CCCCO3)nc2c1 (centres undefined)
inactive: [1] -8.05% | [2] -9.85% | [3] -25.9% | [4] -18.1% | [5] 5.65% | [6] -54.6%

C/C=C(\C)C(=O)OCC1=CCC2CCC(O)N12 (centres undefined)
inactive: [1] 5.75% | [2] 0.05% | [3] 0.1% | [4] 6.05% | [5] 10.1% | [6] 8.55%

Cc1nn(-c2ccc([N+](=O)[O-])cc2)c2c1C(C)(C)C(C#N)=C(N)O2
inactive: [1] -9.9% | [2] -6.7% | [3] -3.5% | [4] -3.55% | [5] 0.65% | [6] 6.95%

Cc1cccc(Nc2nc(NNC(=O)Cc3ccccc3)nc(NNC(=O)c3ccncc3)n2)c1
inactive: [1] 17.4% | [2] -12.9% | [3] 42.2% | [4] 33.4% | [5] 22.6% | [6] 18.8%

C[P+]1(CCc2ccc(Cl)cc2)CC=CC1
inactive: [1] -4.15% | [2] 5.2% | [3] -2.9% | [4] -18.9% | [5] 0.2% | [6] -3.95%

CC(=O)Nc1ccc(S(=O)(=O)NNC(=O)C(=O)Nc2cccc(Cl)c2)cc1
inactive: [1] -12.5% | [2] -21.4% | [3] -18.2% | [4] 16.4% | [5] -0.1% | [6] -1.6%

CN1CCCCC1CCN1CCCCC1 (centres undefined)
inactive: [1] -38.9% | [2] -10.2% | [3] -7.8% | [4] -39.5% | [5] -17.9% | [6] 1.3%

COC(=O)CCN1CCN(CCO)CC1C (centres undefined)
inactive: [1] -36.9% | [2] -39.8% | [3] -26.6% | [4] -9.75% | [5] -2% | [6] -32.5%

O=C(NC(=S)c1ccccc1)Nc1ccccc1
inactive: [1] 2.1% | [2] 37.5% | [3] 6.85% | [4] -8.85% | [5] 24.4% | [6] 18.9%

CC(=O)Oc1ccc(C(c2ccccc2)c2ccccc2)c2ccccc12
inactive: [1] -9.8% | [2] -13.4% | [3] -1.95% | [4] 2.85% | [5] -52.8% | [6] -18.9%

CC(=O)NNc1nc(C)c(C(/C=C/c2ccc(Cl)cc2)=N\NS(=O)(=O)c2ccc(C)cc2)s1
inactive: [1] 26.1% | [2] 2.9% | [3] 19.6% | [4] 23.2% | [5] 23.6% | [6] 9.45%

CC(NC(=O)Nc1ccccc1Cl)c1ccccc1 (centres undefined)
inactive: [1] -2.05% | [2] 17.6% | [3] 1.5% | [4] -10.8% | [5] 34% | [6] 11.1%

S=C(NCN1CCOCC1)NCN1CCOCC1
inactive: [1] -14.8% | [2] 5.75% | [3] -5.2% | [4] -2.7% | [5] 2.05% | [6] -16%

O=C(CCN1C(=O)c2ccccc2C1=O)c1cnc[nH]1
inactive: [1] 13.8% | [2] 16.9% | [3] 13.4% | [4] -4.5% | [5] 2.6% | [6] 10.4%

C(=C/c1ccccc1)/CNCCNC/C=C/c1ccccc1
inactive: [1] 46.1% | [2] 22.6% | [3] 40.8% | [4] 35% | [5] 35.3% | [6] 47.5%

Cc1ccc(NC(=O)OCCOc2ccccc2)cc1NC(=O)OCCOc1ccccc1
inactive: [1] 10.3% | [2] 17.1% | [3] 28% | [4] 6.3% | [5] 3.1% | [6] 33.9%

OCCCN1CCN(CCO)CC1
inactive: [1] -42% | [2] -14.8% | [3] -12.7% | [4] -48.9% | [5] 4.25% | [6] -2.25%

Cc1c(C#N)c(=N)oc2ccccc12
inactive: [1] 7.9% | [2] 7.35% | [3] 22.8% | [4] 14.5% | [5] 18.1% | [6] -31.5%
